Shown is part of a subset that was picked to be rich in hits.
B2AR arrestin ag: qHTS assay of beta-arrestin-biased ligands of beta2-adrenergic receptor: NCGC Sytravon Library Screen; 44,000 tested, under 10 active; Potency, µM (top dose mostly 46.1 µM), hits mostly activators; AID 1347077, 2019; HTLA Tango cells, beta-arrestin recruitment, luciferase luminescence, 18 h; Beta-2 adrenergic receptor (Homo sapiens), P07550;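 further: potency means the concentration at half of the fitted maximal effect; 0% = DMSO and full agonism = EC100 isoproterenol or metaproterenol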
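First, Tango cells carrying beta2-AR and beta-arrestin fusions received compound up to 46 microM. After 18 hr at 37 degrees C, luciferase substrate was added for 15 minutes, then luminescence gave %Activity for curve fitting.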
NTMT1 inhibitor: Primary qHTS for Inhibitors of N-terminal methyltransferase 1 (NTMT1): MTaseGlo Assay; N-terminal Xaa-Pro-Lys N-methyltransferase 1 (Homo sapiens), Q9BV86; NTMT1 MTase-Glo SAH luminescence, purified enzyme; Potency, µM (top dose mostly 114 µM), for the others: top-dose activity change, negative = inhibition, usual class: inhibitors; 59,000 tested, 2.5% active;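 further: potency means the concentration at half of the fitted maximal effect; plate controls were DMSO vehicle for no effect and no enzyme for full effect; nearly all actives have a fitted effect of over 65% in size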
Target sequence (Q9BV86 whole entry, looked up): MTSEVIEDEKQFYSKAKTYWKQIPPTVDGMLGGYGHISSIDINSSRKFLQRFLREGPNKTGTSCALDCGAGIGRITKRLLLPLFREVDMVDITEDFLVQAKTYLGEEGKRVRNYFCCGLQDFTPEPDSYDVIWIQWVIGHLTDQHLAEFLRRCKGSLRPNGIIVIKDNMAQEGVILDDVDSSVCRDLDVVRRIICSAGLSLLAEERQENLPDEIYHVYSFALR
GALC G270D act: A Novel Cell-Based Assay to Identify Small Molecules for B -Galactocerebrosidase. AID 1159614, 2016. P54803. 45,000 tested, 0.1% active. 145M-Twi-hGALC-G270D cells (Twitcher mouse brain line with human GALC G270D), HMU-beta-Gal fluorescence, 48 h. Potency, µM (titrated, usually from 57.5 µM), actives largely listed as activators; further: potency means the concentration at half of the fitted maximal effect; 0% is about no effect; nearly all actives have a fitted effect of over 65% in size
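Fluorogenic HMU-b-Gal hydrolysis (0.1 mM final, pH 5.2 citrate-phosphate with 1 mg/mL sodium taurocholate; carbonate stop buffer) measures mutant GALC activity after compound treatment of live 145M-Twi Twitcher brain cells stably carrying human GALC-G270D, with wild-type GALC line alongside; activation sought.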
TSG101-PTAP inh: qHTS Validation Assay for Inhibitors of HIV-1 Budding by Blocking the Interaction of PTAP/TSG101: Sytravon Library Screen. Fluorescence polarization, FITC-PTAP peptide/Tsg101, 20 min. Potency, µM (highest dose often 115 µM), most hits filed as inhibitors. Tumor susceptibility gene 101 protein (Homo sapiens), Q99816. 44,000 tested, under 10 active; further: potency means the concentration at half of the fitted maximal effect; 0% is about no effect
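Read-out is FITC fluorescence polarization. Compounds were added to Tsg101 binding domain (10 uM final), then FITC-PTAP peptide (50 nM final), 20 min at r.t. Total S+P intensity flags fluorescent compounds.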
FH mod: Identification of activators of human fumarate hydratase by quantitative high-throughput screening; 54,000 tested, 0.22% active; Fumarate hydratase, mitochondrial (Homo sapiens), P07954; Potency, µM (highest dose often 79.9 µM), for inactives: top-dose activity change, negative = inhibition, most hits filed as inhibitors; FH coupled MDH/diaphorase resazurin fluorescence, 15 min; further: potency means the concentration at half of the fitted maximal effect; on the % scale 0 is the no-effect control and ±100 the full control effect; the screen sought activators but most active calls are inhibition curves; nearly all actives have a fitted effect of over 45% in size
GALK inhibitor: qHTS Assay for Inhibitors of Human Galactokinase (GALK): NCGC Sytravon Library Screen; P51570; recombinant GALK, Kinase-Glo ATP luminescence, 1 h; Potency, µM (titrated, usually from 57.5 µM), without a hit: top-dose activity, negative = inhibition, actives largely listed as inhibitors; AID 1347072, 2019; 44,000 tested, under 10 active;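 further: plate controls were full GALK reaction for no effect and reaction lacking GALK for full effect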
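Compounds were pinned into ATP buffer, then GALK-galactose mix was added (final 5 nM enzyme, 35 uM ATP, 100 uM galactose, pH 8.0). After 1 h at room temperature, Kinase-Glo Plus was added and luminescence read.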
Sfp qHTS opt: qHTS Assay for Inhibitos of Bacillus subtilis Sfp phosphopantetheinyl transferase (PPTase): Chemistry Optimization Followup; shares compounds with NTMT1 inhibitor; purified Sfp PPTase enzyme activity, qHTS; Potency, µM (doses to about 114 µM), for inactives: at the highest dose activity change, negative = inhibition, usual class: inhibitors; 230 tested, 78% active
HM489 growth: qHTS for Inhibitos of Bacillus subtilis Sfp phosphopantetheinyl transferase (PPTase): Chemistry Optimization Followup in B. Subtilis HM489 | Potency, µM (top dose mostly 114 µM), inactives show at the highest dose activity change, negative = inhibition, most hits filed as inhibitors | shares compounds with NTMT1 inhibitor | B. subtilis HM489 (acpS-) growth, BacTiter-Glo, 5 h | 220 tested, 50% active | AID 540353, 2011
Sfp gel opt: Gel-Based Assay for Inhibitos of Bacillus subtilis Sfp phosphopantetheinyl transferase (PPTase): Chemistry Optimization Followup. Potency, µM (doses to about 250 µM), for the others: top-dose activity change, negative = inhibition, usual class: inhibitors. purified Sfp PPTase, gel-based product detection. shares compounds with NTMT1 inhibitor. 220 tested, 54% active
Sfp gel: qHTS Assay for Inhibitors of Bacillus subtilis Sfp phosphopantetheinyl transferase (PPTase): Gel Based Assay; shares compounds with NTMT1 inhibitor; purified Sfp PPTase, gel-based product detection; Potency, µM (highest dose often 250 µM), for inactives: at the top dose activity change, negative = inhibition, most hits filed as inhibitors; 45 tested, 90% active; AID 602362, 2012
Sfp inh SAR2: qHTS Assay for Inhibitors of Bacillus subtilis Sfp phosphopantetheinyl transferase (PPTase): SAR Round 2. AID 602370, 2012. shares compounds with NTMT1 inhibitor. 230 tested, 87% active. purified Sfp enzyme, PPTase activity, qHTS. Potency, µM (titrated, usually from 57.1 µM), for the others: at the top dose activity change, negative = inhibition, hits mostly inhibitors
hGST ctr: qHTS Assay for Inhibitors of Bacillus subtilis Sfp phosphopantetheinyl transferase (PPTase): SAR in hGST A1-1 | shares compounds with NTMT1 inhibitor | Potency, µM (highest dose often 114 µM), without a hit: at the highest dose activity change, negative = inhibition, usual class: inhibitors | hGST A1-1 enzyme activity counter-screen, qHTS | 55 tested, under 10 active
HSD17B4 counter: Extended Characterization of HPGD Inhibitors: Counterscreen Against HSD17b4 | shares compounds with NTMT1 inhibitor | purified HSD17B4, estradiol/NAD+, NADH fluorescence | Potency, µM (doses to about 57.1 µM), without a hit: at the highest dose activity change, negative = inhibition, most hits filed as inhibitors | 230 tested, 10% active | AID 743187, 2013
ALDH1A1 inh: Extended Characterization of HPGD Inhibitors: Counterscreen Against ALDH1A1. shares compounds with NTMT1 inhibitor. recombinant ALDH1A1, NADH fluorescence, propionaldehyde/NAD+. Potency, µM (series often up to 57.1 µM), for inactives: at the highest dose activity change, negative = inhibition, actives largely listed as inhibitors. 230 tested, 93% active. AID 743195, 2013
Target sequence (P00352 whole entry, looked up): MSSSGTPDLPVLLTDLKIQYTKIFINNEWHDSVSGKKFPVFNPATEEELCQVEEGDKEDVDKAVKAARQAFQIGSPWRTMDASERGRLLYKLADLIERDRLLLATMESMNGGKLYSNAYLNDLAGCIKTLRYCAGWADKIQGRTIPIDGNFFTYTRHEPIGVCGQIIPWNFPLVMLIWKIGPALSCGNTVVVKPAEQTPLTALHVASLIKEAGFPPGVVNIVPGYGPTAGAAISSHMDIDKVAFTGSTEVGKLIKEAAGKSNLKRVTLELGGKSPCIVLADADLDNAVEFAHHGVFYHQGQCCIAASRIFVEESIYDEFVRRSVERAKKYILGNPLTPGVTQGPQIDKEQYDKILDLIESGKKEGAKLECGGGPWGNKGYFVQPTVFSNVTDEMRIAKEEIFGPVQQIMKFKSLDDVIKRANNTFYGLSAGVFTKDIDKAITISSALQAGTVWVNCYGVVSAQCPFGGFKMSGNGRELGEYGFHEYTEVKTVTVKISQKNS
NNMT counter: Counterscreen qHTS for Inhibitors of N-terminal methyltransferase 1 (NTMT1): NNMT MTaseGlo assay. shares compounds with NTMT1 inhibitor. NNMT MTase-Glo luminescence, SAH detection. Potency, µM (highest dose often 57.1 µM), inactives show at the highest dose activity, negative = inhibition, most hits filed as inhibitors. 120 tested, 10% active
* hit, by the source's call; i = inactive; ? = inconclusive; / = no result shown; [ ] = another dose, or the depositor's remark. The call rests on the fitted dose curve; in most records, active means well fitted curve in the direction sought with a large enough effect; inconclusive means small, poorly fitted or top-dose-only effect, or another doubt; inactive means no such curve, though single readings can be large; an effect the other way counts as inactive or inconclusive.

SMILES	B2AR arrestin ag	NTMT1 inhibitor	GALC G270D act	TSG101-PTAP inh	FH mod	GALK inhibitor	Sfp qHTS opt	HM489 growth	Sfp gel opt	Sfp inh SAR2	HSD17B4 counter	ALDH1A1 inh	others
CC#C[C@@H](CC(=O)O)c1ccc(OCc2cccc(-c3ccc(C(F)(F)F)cc3)c2)cc1	/	22µM*	/	/	?	/	/	/	/	/	/	/	NNMT counter=?
CCCC1(CCC)CCC2(CCN(CCCN(CC)CC)C2)CC1	/	22µM*	/	/	0%	/	/	/	/	/	/	/	NNMT counter=-15%
FC(F)(F)c1cccc(N2CCN(C(=S)Nc3cc(C(F)(F)F)ccn3)CC2)c1	/	?	/	/	/	/	5.1µM*	7.4µM*	?	?	-12%	19µM*	Sfp gel=-5%;hGST ctr=?
COc1cccc(NC(=S)N2CCN(c3cccc(C(F)(F)F)c3)CC2)n1	/	/	/	/	/	/	13µM*	42µM*	20µM*	11µM*	19µM*	15µM*
Cc1cc(C)nc(NC(=S)N2CCN(c3cc(Cl)c(Cl)c(Cl)c3)CC2)c1	/	?	/	/	/	/	1.5µM*	8%	10µM*	0.36µM*	-8%	6.1µM*
CCOc1ccc(-c2cc(CCCC(=O)NCCc3cc(OC)c(OC)c(OC)c3)no2)cc1	i	-1%	i	i	-1%	-1%	/	/	/	/	/	/
C[C@H]1C(=O)N2c3ccccc3[C@@]3(O)C[C@@H]4C(=O)N[C@](C)(c5nc6ccccc6c(=O)n54)N1[C@@H]23	/	-10%[29.8 µM]	/	/	-1%[53.3 µM]	/	/	/	/	/	/	/
CCN(CC)S(=O)(=O)c1ccc2c(c1)c(=O)c(C(=O)NCc1ccccc1)cn2C	i	6%	i	i	-4%	8%	/	/	/	/	/	/
FC(F)(F)c1ccccc1-c1nc(NCc2ccc(-c3cccnc3)cc2)c2sccc2n1	/	9%[57.5 µM]	/	/	/	/	/	/	/	/	/	/
Cc1cc(C)nc(NC(=S)N2CCN(c3noc4ccccc34)CC2)c1	/	?	/	/	/	/	3.3µM*	?	-67%	2.9µM*	-18%	17µM*
Cc1c(P(=S)(c2ccccc2)c2ccccc2)c2ccccc2n1Cc1ccccc1	/	7%	/	/	/	/	/	/	/	/	/	/
CC(C)c1ccc(S(=O)(=O)c2nnn3c2nc(N2CCN(C)CC2)c2sccc23)cc1	i	-9%	i	i	-35%	-5%	/	/	/	/	/	/
C=CC(=O)Nc1cc2c(Nc3ccc(F)c(Cl)c3)ncnc2cc1C#CC(C)(C)N1CCN(C)CC1	/	?	/	/	1%	/	/	/	/	/	/	/
Cc1cccc(CNc2nc(-c3ccccc3C(F)(F)F)nc3ccccc23)c1	/	13%	/	/	/	/	/	/	/	/	/	/
c1csc(-c2nc3ccccn3c2Nc2ccc3c(c2)OCCO3)c1	i	?	i	i	-21%	-1%	/	/	/	/	/	/

Screens (PubChem BioAssay)
